In all, about 310,000 compounds went through this assay and about 2,200 (0.71%) showed an effect of 50% or more. The effect is printed as a negative number. The full list was thinned out, with strong results kept by preference.
What follows are compounds tested against human ether-à-go-go-related gene (hERG) potassium channel (human, UniProt Q12809) (assay: primary screen, population patch clamp on CHO cells stably expressing hERG; higher = less effect of the substance).
Chain of human ether-à-go-go-related gene (hERG) potassium channel (Q12809 whole entry, looked up): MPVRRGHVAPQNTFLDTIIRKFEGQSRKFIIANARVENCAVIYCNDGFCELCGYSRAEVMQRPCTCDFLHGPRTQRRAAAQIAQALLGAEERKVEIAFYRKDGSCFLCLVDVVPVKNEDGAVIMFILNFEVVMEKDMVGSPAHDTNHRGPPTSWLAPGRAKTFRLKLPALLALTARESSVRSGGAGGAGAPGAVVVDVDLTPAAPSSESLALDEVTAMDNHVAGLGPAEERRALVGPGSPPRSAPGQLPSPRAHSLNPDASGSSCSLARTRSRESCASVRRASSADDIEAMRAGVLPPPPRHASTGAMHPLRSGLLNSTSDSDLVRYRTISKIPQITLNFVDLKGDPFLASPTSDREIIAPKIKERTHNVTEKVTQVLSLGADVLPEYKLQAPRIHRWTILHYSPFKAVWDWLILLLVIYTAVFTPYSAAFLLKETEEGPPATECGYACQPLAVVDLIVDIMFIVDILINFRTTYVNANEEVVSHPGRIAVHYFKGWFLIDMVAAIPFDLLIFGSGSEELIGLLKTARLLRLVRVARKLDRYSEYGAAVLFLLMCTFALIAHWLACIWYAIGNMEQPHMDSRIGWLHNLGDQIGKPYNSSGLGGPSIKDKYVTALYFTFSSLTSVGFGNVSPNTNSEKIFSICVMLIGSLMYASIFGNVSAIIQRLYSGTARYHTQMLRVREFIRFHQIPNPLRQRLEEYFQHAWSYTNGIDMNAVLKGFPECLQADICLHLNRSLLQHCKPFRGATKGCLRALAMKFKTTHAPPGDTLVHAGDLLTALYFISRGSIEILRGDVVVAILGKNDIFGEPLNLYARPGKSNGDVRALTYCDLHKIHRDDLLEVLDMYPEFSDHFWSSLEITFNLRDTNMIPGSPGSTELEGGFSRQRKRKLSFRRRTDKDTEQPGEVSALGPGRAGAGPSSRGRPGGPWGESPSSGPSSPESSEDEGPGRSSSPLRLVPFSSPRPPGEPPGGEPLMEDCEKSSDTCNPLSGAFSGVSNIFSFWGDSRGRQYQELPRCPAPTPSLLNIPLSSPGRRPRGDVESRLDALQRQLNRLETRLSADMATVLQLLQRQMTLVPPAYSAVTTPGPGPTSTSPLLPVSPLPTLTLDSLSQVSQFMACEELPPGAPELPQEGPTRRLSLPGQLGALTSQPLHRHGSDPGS

SMILES	hERG current change (%, negative = inhibition) at 1uM [%]
CSc1ccccc1C(=O)N1CCC2(CC1)CC(=O)c1ccccc1O2	-27.2
CSc1ccc(/C=N/NC(=O)CN2CCN(Cc3ccc(Cl)cc3)CC2)cc1	2.29
CCCOC(=O)c1ccc(NC(=O)CN(C)Cc2cccs2)cc1	11.8
COc1ccc(CN2CCC(n3nccc3NC(=O)C3CC3)CC2)cc1O	-18.7
CNC(=O)c1cc2cc(OC)ccc2oc1=O	-4.3
Cc1cc(C)cc(NC(=O)CSc2nnc(CNC(=O)c3ccco3)n2C)c1	14.2
COc1ccc(C(=O)NC(=S)NCc2ccco2)cc1	15
COc1ccc(CN2CCSc3sccc3C2=O)cc1	3.85
O=C(CN1CCN(Cc2ccc3c(c2)OCO3)CC1)Nc1ccc(F)cc1	-82.6
CCCCCC(=O)N1CCN(CCN=CC2=C(O)CC(c3ccc(OC)cc3)CC2=O)CC1 (centres unmarked)	-54.5
CCCNC(=O)CCC(NS(=O)(=O)c1ccc(C)cc1)C(=O)NCCC (centres unmarked)	7.66
CC(NS(=O)(=O)/C=C/c1ccccc1)C(=O)O (centres unmarked)	12.5
O=C(NCCN1CCN(S(=O)(=O)c2ccc([N+](=O)[O-])cc2)CC1)C(=O)Nc1ccccc1	2.87
CCC(=O)NC(=S)NNC(=O)c1ccc([N+](=O)[O-])cc1	8.99
CSc1ccc(S(=O)(=O)N2CCC(C(=O)Nc3ccccc3C(F)(F)F)CC2)cc1	11.7
COc1cc(S(=O)(=O)NCC2OCCc3ccccc32)ccc1-n1cnnn1 (centres unmarked)	-7.28
COc1ccc(CN2CCC(n3nccc3NC(=O)c3cccc(F)c3)CC2)cc1O	-81.5
Cc1ccnc(NS(=O)(=O)c2ccc(NS(=O)(=O)c3ccc(Br)cc3)cc2)n1	16.1
COc1cc(Nc2c3c(nc4ccccc24)CCCC3)cc(OC)c1OC	-48.3
Cc1ccc(-c2c[n+]3c(n2-c2ccccc2)CCC3)cc1.[Br-]	1.57
CCOC(=O)C1=C(COC(=O)/C=C/c2cccc(Br)c2)NC(=O)NC1C (centres unmarked)	-7.77
Nc1c(-c2ccc(Cl)cc2)cnc2c(-c3ccccc3)cnn12	18.5

SMILES	hERG current change (%, negative = inhibition) at 1uM [%]
CCCCc1nc(Cl)c(C#N)c2c1CCCC2	5.82
COc1ccccc1-n1c(O)c(/C=C2\C=Nc3ccccc32)c(=O)[nH]c1=O	11.9
O=C1NC2(CCCCC2)C(=O)N1Cc1cc(=O)n2ccsc2n1	6.06
CCCc1ccc(-c2c(C)sc(N)c2C#N)cc1	16.9
NNC(=O)C1CC(O)CN1S(=O)(=O)c1ccc(Cl)cc1 (centres unmarked)	6.56
CCCCn1c(N)c(N(CC)C(=O)c2ccccc2F)c(=O)[nH]c1=O	19.7
Cc1ccsc1C(=O)C1CCCN(Cc2cc(F)ccc2-n2cccn2)C1 (centres unmarked)	-45.5
COc1ccc(C[C@H]2CN3C(=NC[C@@H]3Cc3ccccc3)N2CCNC(=O)CCC2CCCCC2)cc1	-60.4
CCOC(=O)c1[nH]c2ccc(F)cc2c1NC(=O)CN1CCc2cc(OC)c(OC)cc2C1	11.2
O=C(CN1CCC(n2cnc3cc(F)ccc32)CC1)Nc1ccccc1Br	-23.5
Cc1cccc(OCC(=O)N2CCN(C(=O)COc3ccc(Cl)cc3)CC2)c1	-56.6
CN1CCCc2cc3c(C(F)(F)F)cc(=O)oc3nc21	14.3
Cn1c(CN2CCN(C(=O)c3ccc(F)cc3)CC2)nc2cc([N+](=O)[O-])ccc21	-59.1
Cl.NS(=O)(=O)c1ccc(CCNCc2ccccc2OCc2ccc(F)cc2)cc1	-21.5
Cc1ccc(-c2nc3ccccc3[nH]2)cc1NC(=S)NC(=O)c1ccccc1Br	8.3
Cl.c1ccc2c(Nc3ccc4c(c3)OCCO4)c3c(nc2c1)CCC3	-13.9
Cc1ccc(CN2CCN(Cc3cccc4nccnc34)CC2CCO)cc1 (centres unmarked)	-53.3
Cc1ccc(S(=O)(=O)Nc2cccc(Cl)c2)cc1NC(=O)c1cccnc1	5.21
CCCCCn1c(CCCNC(=O)CC)nc2ccccc21	-52.3
COc1ccc(Nc2nc3ccccc3n2C)cc1	13.1
CCc1cccc(NC(=O)C2CCCN(S(=O)(=O)c3ccc4[nH]c(=O)ccc4c3)C2)c1 (centres unmarked)	-0.861
CC(COc1ccccc1)N1CCC(CO)(CCc2ccccc2)CC1 (centres unmarked)	-84.8

Source: publication PMC4336329 (PLoS ONE, 2015)
